# Hits are enriched below; roughly 1.2% of the tested compounds scored in any of these assays.
# Rv3671c inh: inhibitors of M. tuberculosis serine protease Rv3671c. P9WHR9. inhibition, % at 5.96 µM. 0.048% of 320,000 active. AID 2606; in the data active = inhibition above about 38%;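 note: extracellular domain of Rv3671c used as enzyme; 0% = enzyme with DMSO and 100% = no enzyme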
# Target sequence (P9WHR9 whole entry, looked up, the tested form may be a part): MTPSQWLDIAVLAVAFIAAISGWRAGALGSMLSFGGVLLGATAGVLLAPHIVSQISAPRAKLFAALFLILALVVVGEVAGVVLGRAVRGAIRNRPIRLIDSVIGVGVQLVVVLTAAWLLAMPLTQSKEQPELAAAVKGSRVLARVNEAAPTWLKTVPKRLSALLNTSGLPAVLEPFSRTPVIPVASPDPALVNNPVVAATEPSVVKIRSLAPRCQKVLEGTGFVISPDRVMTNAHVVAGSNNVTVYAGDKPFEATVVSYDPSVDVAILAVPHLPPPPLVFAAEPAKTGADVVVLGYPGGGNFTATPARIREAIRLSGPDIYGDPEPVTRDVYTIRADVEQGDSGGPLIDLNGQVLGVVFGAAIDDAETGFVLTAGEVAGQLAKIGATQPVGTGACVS
# Mtb betalactam: beta-lactam sensitization of Mtb H37Rv. M. tuberculosis H37Rv growth with meropenem, percent inhibition. AID 434955. 0.27% of 330,000 active. inhibition, % at 25 µM; call rule not given here;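 note: growth measured after seven days incubation then overnight dye step; 0% = bacteria only wells and 100% = bacteria with antibiotic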
# CCHF vOTU inh-1: blocks the CCHF virus ovarian tumor domain protease; CCHFV vOTU protease, Pep-AMC fluorescence; 0.55% of 370,000 active; inhibition, % at 11.5 µM; note: 0% = vehicle wells with enzyme and 100% = no enzyme wells
# UGM FP inh: Mtb UDP-galactopyranose mutase inhibition; purified UGM, fluorescence polarization probe displacement; inhibition, % at 10 µM; 0.06% of 320,000 active; AID 504406; in the data active = inhibition above about 10%, passing the limit was not always enough
# RecA splice inh: Mtb RecA intein splicing inhibition. P9WHJ3. cell-free RecA intein splicing, fluorescence. inhibition, % (no concentration beside the values). 0.75% of 290,000 active. AID 2221; in the data active = inhibition above about 30%;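 note: 0% = vehicle wells and 100% = reference inhibitor control wells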
# CCHF vOTU inh-2: CCHFV vOTU protease inhibition, confirmation; shares compounds with CCHF vOTU inh-1; Recombinant CCHFV vOTU, Pep-AMC fluorescence; inhibition, % at 11.5 µM; 17% of 1,900 active; AID 686976
# Starred values were filed as active, the others as inactive; · = no result given. Cut-off read from the data, not from the text of the source, unless noted: active = inhibition above about 30%; inactive = the rest.
SMILES,Rv3671c inh,Mtb betalactam,CCHF vOTU inh-1,UGM FP inh,RecA splice inh,CCHF vOTU inh-2
CCOC(=O)Nc1sc(NS(=O)(=O)c2ccccc2)nc1C,-5,-1,-6,3,-1,·
COC(=O)c1ccsc1NS(C)(=O)=O,·,·,31*,·,·,-19
C[C@@H]1ON(C)[C@H]2C[C@H]3c4[nH]c5c(-c6cc(Cl)cc(Cl)c6)cccc5c4CCN3C(=O)[C@@H]12,·,·,11,·,·,·
CCc1ccc(NC(=O)/C(C#N)=C\c2ccc(OC)c(C(=O)O)c2)cc1,-7,-4,4,2,0,·
Cc1ccc(C(O)c2ncc(-c3ccc(F)cc3)[nH]2)c(C)c1 (stereo unspecified),·,·,31*,·,·,-22
O=C(CSc1nnc(-c2c[nH]c3ccccc23)o1)N(Cc1ccccc1)c1ccc(F)cc1,-90,-6,·,0,1,·
CC(=O)Oc1ccc2occ(C(=O)c3cccs3)c2c1,-13,93,5,-2,0,·
CCOC(=O)C1=C(C)N=C2SCCC(=O)N2C1c1ccc(OC)cc1 (stereo unspecified),-10,-11,·,0,4,·
NC(=O)C1(N2CCCCC2)CCN(C2CC(=O)NC2=O)CC1 (stereo unspecified),12,-5,31*,0,0,-6
CC(=O)c1ccc(NC(=S)Nc2cccc3cnccc23)cc1,4,0,39*,1,0,81*
O=C(O)CN1C(=O)/C(=C\c2cc(Br)ccc2OCc2ccc(F)cc2)SC1=S,-19,1,31*,0,10,25
COC(=O)[C@]12C[C@H](CC(=O)NCc3ccc(OC)c(OC)c3)C(=O)N(CCC3=CCCCC3)C1=C[C@H](C1CCCC1)O[C@@H]2C,·,·,14,·,·,·
O=c1c2ccccc2c(C=NC2CCN(Cc3ccccc3)CC2)c(O)n1Cc1ccc2c(c1)OCO2,-8,74,31*,-1,5,-16
CCOc1ccc(NC(=O)CNS(=O)(=O)c2c(C)cc(C)cc2C)cc1,-4,-4,43*,-3,4,-16
Cc1[nH]c2ccccc2c1CCN(Cc1cccs1)C(=O)Nc1cccc2c1OCO2,·,·,7,·,·,·
CCC(NC(=O)Nc1ccc(O)cc1)(C(F)(F)F)C(F)(F)F,-25,-4,63*,2,·,3
O=C(COC(=O)c1cccc(Cl)c1)Nc1cc(S(=O)(=O)N2CCOCC2)ccc1N1CCOCC1,·,·,-3,·,·,·
CCCC[C@@H]1C=C(C(=O)O)[C@H](c2ccc(CC)cc2)N1S(=O)(=O)c1ccc(C)cc1,-12,0,30*,·,·,21
CC(C)C[C@@H]1COc2cc(Br)ccc2S(=O)(=O)N1Cc1cn(Cc2ccccc2)nn1,·,·,4,·,·,·
CC(=O)c1c(C)oc2c1cc(O)c1ccccc12,-2,4,7,0,0,·
NC(=O)C1C(=O)c2ccccc2C1(C[N+](=O)[O-])c1ccccc1 (stereo unspecified),·,·,46*,·,·,-1
CC1(C)CC2CC(C)(CN2C(=O)COC(=O)c2ccccc2C(F)(F)F)C1 (stereo unspecified),1,-6,33*,-3,·,16
COc1ccccc1CCn1cnc(-c2ccccc2F)c1CC(C)C,·,·,45*,·,·,2
N#CCC[C@@H]1CC[C@]2(CCCN(C(=O)c3ccco3)C2)O1,·,·,5,·,·,·
COc1ccc(OC)c(S(=O)(=O)N2CCCCC2C(=O)N2CCN(c3ccccc3F)CC2)c1 (stereo unspecified),·,·,-1,·,·,·
SMILES,Rv3671c inh,Mtb betalactam,CCHF vOTU inh-1,UGM FP inh,RecA splice inh,CCHF vOTU inh-2
Cc1ccc(C)c(/C(O)=C2\C(=O)C(=O)N(CCCN3CCOCC3)C2c2cccnc2)c1 (stereo unspecified),·,·,46*,·,-2,-16
CC(=O)Nc1ccc(OCC(C)CN2CCC(C(O)(c3ccccc3)c3ccccc3)CC2)cc1 (stereo unspecified),·,·,-9,·,·,·
CN1OC[C@@H]2CN(C(=O)c3ccc([N+](=O)[O-])cc3)[C@H](c3ccccc3Br)C[C@@H]21,·,·,39*,·,·,-16
CCOC(=O)Cn1cc(CN2CCS(=O)(=O)N(Cc3ccc(C)cc3)C(C(=O)OC)C2)nn1 (stereo unspecified),·,·,-10,·,·,·
COc1cc(C2C(C#N)=C(N)Oc3cc(C)oc(=O)c32)ccc1OC(=O)N1CCOCC1 (stereo unspecified),-6,1,2,-3,-1,·
Cc1ccc([C@H]2C(C(=O)O)=CC[C@@H](c3ccc(C)cc3)N2S(=O)(=O)c2ccccc2C)cc1,1,5,35*,·,·,-6
CC(CCN1CCC(C(O)(c2ccccc2)c2ccccc2)CC1)Oc1ccccc1C#N (stereo unspecified),·,·,10,·,·,·
Cc1cc(C)nc(OC(=O)c2ccc(Cl)cc2Cl)n1,0,-9,30*,0,6,-22
O=C(OCc1ccc(F)cc1)c1ccc2c(c1)-c1ccccc1C2=O,-5,36,-2,-2,-2,·
COC(=O)CSc1nnc(CNc2ccc(OC)cc2)n1C,1,26,39*,1,-5,-22
COC(=O)C1CN(Cc2ccc(F)cc2)CCS(=O)(=O)N1Cc1cn(Cc2ccccc2)nn1 (stereo unspecified),·,·,-2,·,·,·
S=C(Nc1ccc(Cl)c(Cl)c1)N1CCCC1,3,-1,9,1,1,·
O=C1C(=C(I)I)c2ccccc2-c2ccccc21,·,·,95*,·,·,55*
O=c1c(C=NCc2cccnc2)c(C(F)(F)F)[nH]n1-c1nc2ccccc2s1,4,1,30*,-2,1,-5
C[C@H](O)[C@@H]1CN2CCc3c([nH]c4c(-c5ccc6c(c5)OCO6)cccc34)[C@@H]2C[C@@H]1N(C)C(=O)c1ccccc1F,·,·,2,·,·,·
N#Cc1cc2ccc(N3CCOCC3)cc2cc1C#N,-5,3,73*,-1,-2,-58
Cc1cc(C)c(Nc2cc(S(=O)(=O)O)c(N)c3c2C(=O)c2ccccc2C3=O)c(C)c1,44*,18,47*,-2,·,4
NC(=O)CC(NC(=O)Cc1ccc(Br)cc1)c1ccc(NCCN2CCCC2)c([N+](=O)[O-])c1 (stereo unspecified),5,-9,34*,-2,-1,-14
Cc1ccc(-c2nnnn2-c2ccc(C)cc2)cc1,14,1,-1,-1,3,·
CC(=O)NC(c1cccc(F)c1)c1nc(-c2cc(F)cc(Cl)c2)cs1 (stereo unspecified),·,·,36*,·,·,-1
CCOc1ccc(/C(O)=C2\C(=O)C(=O)N(CCN(C)C)C2c2cccc(OC)c2OC)cc1Cl (stereo unspecified),4,3,30*,-1,2,-9
CC(C)(C)OC(=O)NCc1cc2c(cc1/C=C/S(=O)(=O)NCc1ccc(F)cc1)OCO2,·,·,10,·,·,·
O=C(N/N=C/c1ccc(Br)o1)/C(=C/c1ccc([N+](=O)[O-])cc1)NC(=O)c1ccccc1,6,3,38*,2,10,-5
c1cc2c3c(cccc3c1)NC1(CCCCC1)N2,-7,2,30*,3,22,17
CN1Cc2nnn(Cc3ccccc3)c2-c2ccccc2S1(=O)=O,·,·,-5,·,·,·
